A selection: hits, their analogues and other compounds. The true share with any hit is near 7.3%.
HEK293 viab = GF-AFC viability counterscreen for inhibitors of alpha-synuclein gene (SNCA) expression; Potency, µM (doses to about 57.1 µM), without a hit: at the top dose activity change, negative = cytotoxicity, actives largely listed as cytotoxic; HEK-293-SNCA-luc viability, GF-AFC fluorescence, 24 h; AID 1671193, 2021; actives 0.12% (n = 150,000);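 further: potency means the concentration at half of the fitted maximal effect; 0% = DMSO-treated cells and -100% = medium-only wells without cells; nearly all actives have a fitted effect of over 30% in size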
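Cytotoxicity counterscreen: after 24 h compound treatment of genome-edited SNCA-luciferase HEK-293 cells, live-cell protease substrate GF-AFC read by fluorescence after 30 min; activity scaled between DMSO (0%) and medium-only (-100%), curves Hill-fitted.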
HEK cytotox = Cytotoxic Profiling in HEK 293 Cell Line of Diverse Libraries Using Quantitative High-Throughput Screening. actives 6.6% (n = 94,000). Potency, µM (highest dose often 115 µM), for inactives: at the top dose activity change, negative = cytotoxicity, hits mostly inhibitors. HEK 293 viability, ATP luminescence (CellTiter-Glo), 48-72 h. AID 1345083, 2018; further: potency means the concentration at half of the fitted maximal effect; nearly all actives have a fitted effect of over 60% in size
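Viability of HEK 293 cells, plated at 250 cells/well, was judged by cellular ATP after compound treatment for 48 or 72 hr. Luminescence was imaged 10 min after CellTiter-Glo addition at room temperature.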
SNCA expr inhib = Primary qHTS assay for inhibitors of alpha-synuclein gene (SNCA) expression; HEK-293 SNCA-luciferase knock-in, luminescence, 24 h; Potency, µM (titrated, usually from 57.2 µM), without a hit: top-dose activity change, negative = inhibition, actives largely listed as inhibitors; actives 0.17% (n = 140,000);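 further: potency means the concentration at half of the fitted maximal effect; plate controls were DMSO cells for no effect and cell-free wells for full effect; nearly all actives have a fitted effect of over 45% in size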
FLuc inh = Firefly luciferase inhibition profiling of diverse chemical library using quantitative high-throughput screening; Luciferin 4-monooxygenase (Photinus pyralis), P08659; purified P. pyralis luciferase, luminescence, biochemical; Potency, µM (series often up to 115 µM), actives largely listed as inhibitors; actives 2.5% (n = 76,000); AID 1347043, 2019; further: potency means the concentration at half of the fitted maximal effect; nearly all actives have a fitted effect of over 65% in size
Target sequence (P08659 whole entry, looked up): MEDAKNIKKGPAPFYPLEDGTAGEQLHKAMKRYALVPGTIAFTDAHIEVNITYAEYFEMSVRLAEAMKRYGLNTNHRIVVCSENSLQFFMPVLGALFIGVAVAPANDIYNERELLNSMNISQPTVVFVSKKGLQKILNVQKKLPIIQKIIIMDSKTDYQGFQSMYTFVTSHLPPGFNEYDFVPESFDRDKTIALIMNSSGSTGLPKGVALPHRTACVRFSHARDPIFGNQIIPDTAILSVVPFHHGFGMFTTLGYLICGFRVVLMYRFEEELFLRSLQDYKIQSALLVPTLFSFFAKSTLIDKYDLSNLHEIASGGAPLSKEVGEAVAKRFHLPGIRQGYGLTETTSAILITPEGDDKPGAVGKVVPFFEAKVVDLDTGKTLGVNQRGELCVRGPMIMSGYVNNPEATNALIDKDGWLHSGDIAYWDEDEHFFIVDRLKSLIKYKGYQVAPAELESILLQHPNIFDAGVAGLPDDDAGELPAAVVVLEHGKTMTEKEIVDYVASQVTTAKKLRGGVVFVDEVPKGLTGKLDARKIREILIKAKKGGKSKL
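FLuc 10nM, D-luciferin 10uM, ATP 10uM, Mg acetate 10mM, Tris acetate pH 7.5, Tween/BSA; cpd qHTS; enzyme added last; CCD luminescence.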
3T3 cytotox = Cytotoxic Profiling in NIH 3T3 Cell Line of Diverse Libraries Using Quantitative High-Throughput Screening; NIH 3T3 viability, CellTiter-Glo ATP luminescence, 48-72 h; Potency, µM (highest dose often 96.7 µM), without a hit: top-dose activity change, negative = cytotoxicity, usual class: inhibitors; actives 4.3% (n = 94,000); AID 1345082, 2018; further: potency means the concentration at half of the fitted maximal effect; nearly all actives have a fitted effect of over 55% in size
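Cells were seeded at 400 per well, treated with pin-transferred compound, and kept 48 or 72 hr at 37 °C before CellTiter-Glo addition and luminescence imaging of cellular ATP.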
IP6K1 inhibitor = Primary qHTS assay for small molecule inhibitors of Inositol hexaphosphate kinase 1 (IP6K1); Inositol hexakisphosphate kinase 1 (Homo sapiens), Q92551; IP6K1 kinase, ADP-Glo luminescence, 2 h; stronger effect = lower value; activity change, % (series mostly up to about 58 µM); actives 0.81% (n = 140,000); AID 1645851, 2021; in the data active means activity change below about -25%
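ADP-Glo luminescence measures ADP made by human IP6K1 during a 2 h RT reaction with ATP/IP6 (mix at 1.3 mM/130 uM); top library doses 57.5 and 19.1 uM final.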
Starred values were filed as active, the others as inactive; i = inactive; ? = inconclusive; . = no result shown; [ ] = another dose, or the depositor's remark. Unless noted, the call rests on the fitted dose curve; in most records, active means well fitted curve in the direction sought with a large enough effect; inconclusive means small, poorly fitted or top-dose-only effect, or another doubt; inactive means no such curve, though single readings can be large; an effect the other way counts as inactive or inconclusive. Unless noted, on the % scale 0 is the no-effect control and ±100 the full control effect.

SMILES	HEK293 viab	HEK cytotox	SNCA expr inhib	FLuc inh	3T3 cytotox	IP6K1 inhibitor
CCNC(=O)c1cccc2c1CCN2C(=O)Nc1ccc(C)cc1	7%	?	?	0.28µM*	?	-6
Fc1ccccc1CNC[C@H]1Cn2cc(-c3ccccc3)nc2CO1	4%[87.6 µM]	?	75%[87.6 µM]	63µM*	-28%[138 µM]	-5
O=C(c1ccc2ncccc2c1)N1CCC2(CC1)Nc1ccccc1NC2=O	5%	89µM*	7%	i	-30%	-7
O=C(NCc1ccccn1)c1ccc2nnc(Cc3ccc(Cl)cc3)n2c1	-7%	i	-15%	.	-21%	-6
COc1ccc(CNC(=O)C2CCN(C(=O)c3ncn4c3COC(c3ccc(C)cc3)C4)CC2)cc1 (configuration not stated)	0%	-18%	24%	40µM*	-14%	-8
COc1ccccc1Nc1ccnc(N2CCC[C@H]2C(=O)NCc2cccnc2)n1	-8%[12.5 µM]	?	2%	.	-17%	1
Cc1ccccc1C(=O)N1CCCC(C(=O)N2CCCC(c3nc4ncccc4[nH]3)C2)C1 (configuration not stated)	-6%	i	-11%	.	-7%	16
COc1ccc2c(c1)c(CN1CCCCCCN(C)C(=O)[C@@H]3CCC[C@@H]31)cn2C	?	35µM*	?	i	28µM*	0
Cc1noc2c(N3CCN(Cc4ccccc4)CC3)cc(-c3ccsc3)nc12	-24%[87.6 µM]	56µM*	?	i	?	-2
O=C(NCC1CC1)c1ccnc(-c2nnc3ccc(Nc4ccccc4)nn23)c1	?	?	-6%[87.6 µM]	i	?	-18
COc1cccc(C(=O)N2CCC(c3n[nH]c(=O)n3-c3ccc(C)cc3)CC2)c1	4%	-6%	-2%	i	35µM*	6
COc1cccc(-c2cc(C3CCN(C(=O)Nc4ccc(F)cc4F)CC3)[nH]n2)c1	1%	?	3%	i	?	-1
C[C@@H](Nc1ccc(-c2nc(CCCc3ccccc3)no2)cn1)C(N)=O	-1%	-6%	-7%	i	-8%	2
O=C(c1ccc(C(F)(F)F)cc1)N1CCN(Cc2ccccc2-c2cccnc2)CC1	9%[12.5 µM]	?	-26%	.	?	12
CC1(O)CCCN(c2ccc(-c3nc(CCCc4ccccc4)no3)cn2)C1 (configuration not stated)	-3%	32µM*	72%	35µM*	?	23
Cc1cccc(NC(=O)CN2C(=O)C(c3ccc(F)cc3)=NC23CCCCCC3)c1C	?	.	?	.	.	12
O=C(Nc1ccc(Br)c(F)c1)c1cnc(-c2ccccc2)nc1-c1ccncc1	?	32µM*	-26%	i	25µM*	2
Cc1ccc(C(=O)NC2CCCN(c3cc(-c4ccccc4)[nH]n3)C2)cc1F (configuration not stated)	-17%	?	43%	i	?	0
CCNC(=O)c1ccc2c(c1)C1(CCN(CC3CC3)C1)CN2Cc1ccccc1 (configuration not stated)	-6%[87.6 µM]	?	2%[87.6 µM]	i	?	11
COc1ncccc1CNC[C@H]1Cn2c(-c3ccc(Cl)cc3)cnc2CO1	3%[87.6 µM]	?	-6%[87.6 µM]	i	89µM*	7
CCN(C(=O)c1cc(-c2ccccc2C(F)(F)F)nc2c1cnn2C)c1ccccc1	.	25µM*	.	.	?	2
Cc1nn(-c2ccccc2)c(Oc2ccccc2F)c1CCC(=O)NCc1ccco1	2%	45µM*	?	i	?	-9
COc1ccc(-c2cc(N3CCCC(NC(=O)c4cc5ccccc5[nH]4)C3)n[nH]2)cc1 (configuration not stated)	?	?	-9%	8.9µM*	?	12
COCCOCC(=O)N1CCCCCCNC(=O)[C@@H]2C[C@@H](c3nc(Cc4ccccc4)no3)C[C@@H]21	?	i	20%	i	-14%	1
O=[S+]1([O-])NC2(CCCN(Cc3ccccc3C(F)(F)F)C2)CNc2ccccc21 (configuration not stated)	-3%	45µM*	-22%	i	?	6
SMILES	HEK293 viab	HEK cytotox	SNCA expr inhib	FLuc inh	3T3 cytotox	IP6K1 inhibitor
CCCCc1nn(CC(=O)N2CCNC(=O)C2)c(=O)n1CCc1ccccc1	-4%	-3%	3%	i	-1%	17
CC(=O)N1CCCCC1c1nc(CCOc2ccc(F)cc2)no1 (configuration not stated)	17%	i	20%	.	-9%	-10
Fc1ccc(CN2CCNc3cc(Nc4ccccc4)ncc3C2)cc1F	-29%[87.6 µM]	22µM*	?	i	40µM*	-22
O=C(c1cccc(F)c1)N1CCC2(CC1)NC(=O)N(c1ccccc1Cl)N2	-9%	?	-9%	i	?	-8
CNC(=O)CCn1ncc2cc(OCc3ccccc3-c3ccccc3COC)ccc21	-30%[87.6 µM]	89µM*	-25%[87.6 µM]	i	?	-10
COc1ccccc1CN1CCC[C@H]1c1nc(-c2ccc(F)cn2)no1	-23%[87.6 µM]	18µM*	53%[87.6 µM]	i	-21%[174 µM]	26
Cc1cn2nc(C(=O)NCc3ccc(F)cc3F)cc2c(N(C)Cc2ccccc2)n1	8%	?	-28%	i	35µM*	0
Cc1cccc(NC(=O)N2CCC(Cc3nc(-c4ccccc4)n[nH]3)CC2)c1	1%	i	6%	i	-13%	-2
COc1ccc(Cl)cc1C(=O)NCc1nnc2ccc(-c3ccccc3)nn12	1%	-35%	-2%	i	-27%	-3
CCC(=O)N1CCCC(c2nc(-c3ccc4nc[nH]c4c3)no2)C1 (configuration not stated)	-4%	-1%	?	?	-27%	-9
O=C(NCc1ccc(Cl)cc1)c1ccc2nnc(C3CC3)n2c1	-13%[87.6 µM]	?	21%[87.6 µM]	.	?	-6
CNC(=O)c1cc(C2CC2)nc2c1c(C1CCN(C(=O)c3ccc(C)cc3)CC1)nn2C	.	i	.	.	?	-11
O=C(c1cc(-c2cnccc2Cl)c2cccn2n1)N1CCCC1	-7%	?	-6%	.	?	1

Compound activity as filed in PubChem.
